Source: the supplement of paper PMC8728848
Shown is part of a subset that was picked to be rich in the strongest signals.

Experiments:
Experiment in all cases: glycan array binding signal (z-score within array); higher = stronger binding
Conditions in all cases: glycan notation: IUPAC condensed, linker removed
[1] = target: GlcNAc(b1-3)Gal(b1-4)GlcNAc(b1-6)[Gal(b1-3)]GalNAc
Outline: (§1)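 The Consortium for Functional Glycomics database supplied 3228 glycan arrays, of which those lacking an available protein sequence were dropped. The binding signal, a within-array Z-score, was averaged across arrays of the same protein sequence and across linkers. Negative scores can be read as non-binding.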

[2] = target: GlcNAc(b1-3)Gal(b1-4)GlcNAc(b1-6)[GlcNAc(b1-3)Gal(b1-3)]GalNAc
Outline: as §1

[3] = target: GlcNAc(b1-3)Man
Outline: as §1

[4] = target: GlcNAc(b1-4)GlcNAc(b1-4)GlcNAc(b1-4)GlcNAc(b1-4)GlcNAc(b1-4)GlcNAc
Outline: as §1

[5] = target: GlcNAc6S(b1-3)Gal(b1-4)GlcNAc
Outline: as §1

[6] = target: Man(a1-2)Man(a1-6)[Man(a1-3)]Man(a1-6)[Man(a1-2)Man(a1-2)Man(a1-3)]Man(b1-4)GlcNAc(b1-4)GlcNAc
Outline: as §1

[7] = target: Man(b1-4)GlcNAc
Outline: as §1

[8] = target: Neu5Ac(a2-3)Gal
Outline: as §1

[9] = target: Neu5Ac(a2-3)Gal(b1-3)GalNAc6S
Outline: as §1

[10] = target: Neu5Ac(a2-3)Gal(b1-3)GlcNAc(b1-2)[Neu5Ac(a2-3)Gal(b1-3)GlcNAc(b1-4)]Man(a1-6)[Neu5Ac(a2-3)Gal(b1-3)GlcNAc(b1-2)Man(a1-3)]Man(b1-4)GlcNAc(b1-4)GlcNAc
Outline: as §1

[11] = target: Neu5Ac(a2-3)Gal(b1-3)GlcNAc(b1-3)Gal(b1-3)GlcNAc
Outline: as §1

[12] = target: Neu5Ac(a2-3)Gal(b1-3)GlcNAc(b1-6)GalNAc
Outline: as §1

[13] = target: Neu5Ac(a2-3)Gal(b1-3)[Fuc(a1-4)]GlcNAc(b1-3)Gal(b1-4)[Fuc(a1-3)]GlcNAc
Outline: as §1

[14] = target: Neu5Ac(a2-3)Gal(b1-4)Glc
Outline: as §1

[15] = target: Neu5Ac(a2-3)Gal(b1-4)GlcNAc(b1-2)[Neu5Ac(a2-3)Gal(b1-4)GlcNAc(b1-4)]Man(a1-3)[GlcNAc(b1-4)][Neu5Ac(a2-3)Gal(b1-4)GlcNAc(b1-4)Man(a1-6)]Man(b1-4)GlcNAc(b1-4)GlcNAc
Outline: as §1

[16] = target: Neu5Ac(a2-3)Gal(b1-4)GlcNAc(b1-6)[Neu5Ac(a2-3)Gal(b1-3)]GalNAc
Outline: as §1

[17] = target: Neu5Ac(a2-3)Gal(b1-4)[Fuc(a1-3)]GlcNAc(b1-3)Gal(b1-4)GlcNAc
Outline: as §1

[18] = target: Neu5Ac(a2-3)Gal(b1-4)[Fuc(a1-3)]GlcNAc(b1-3)Gal(b1-4)[Fuc(a1-3)]GlcNAc(b1-3)Gal(b1-4)[Fuc(a1-3)]GlcNAc
Outline: as §1

[19] = target: Neu5Ac(a2-3)Gal(b1-4)[Fuc(a1-3)]GlcNAc(b1-3)GalNAc
Outline: as §1

[20] = target: Neu5Ac(a2-6)Gal(b1-3)GlcNAc(b1-3)[Gal(b1-4)GlcNAc(b1-6)]Gal(b1-4)Glc
Outline: as §1

[21] = target: Neu5Ac(a2-6)Gal(b1-4)GlcNAc(b1-2)Man(a1-6)[Gal(b1-4)GlcNAc(b1-2)Man(a1-3)]Man(b1-4)GlcNAc(b1-4)GlcNAc
Outline: as §1

[22] = target: Neu5Ac(a2-6)Gal(b1-4)GlcNAc(b1-3)Gal(b1-4)GlcNAc(b1-3)Gal(b1-4)GlcNAc
Outline: as §1

[23] = target: Neu5Ac(a2-6)Gal(b1-4)GlcNAc(b1-3)Gal(b1-4)[Fuc(a1-3)]GlcNAc(b1-3)Gal(b1-4)[Fuc(a1-3)]GlcNAc
Outline: as §1

[24] = target: Neu5Ac(a2-8)Neu5Ac(a2-8)Neu5Ac(a2-3)[GalNAc(b1-4)]Gal(b1-4)Glc
Outline: as §1

[25] = target: Neu5Ac(a2-8)Neu5Ac(a2-8)Neu5Ac(a2-8)Neu5Ac(a2-3)[GalNAc(b1-4)]Gal(b1-4)Glc
Outline: as §1

[26] = target: Neu5Ac(a2-8)Neu5Gc(a2-3)Gal(b1-4)GlcNAc
Outline: as §1

[27] = target: Neu5Gc(a2-3)Gal(b1-3)GlcNAc
Outline: as §1

B1: LF82 (Escherichia coli) (protein)
chain: ADWGPCRTASGDPFIFVTSFTKNIQNPTDNVTGQTYPDFYQWALGDKYSGVCECPSPNPTEARPTLYKTESTLAAGHNSTYFKITNNLEVSTRVYIANVGNVQVPFINKSNSQPGRECDQPTFGWTTGSKGQLSLYIAKPFVGEQNIPQTIIVSVFGTKKENVYSSVPISQVLLSGKVTVTQGCELAAGTSLDIDFGEYQAHDFKGRTGQPPQNVQKIQKELTFNCTNISDGVHIYLSLEGTPNAAYPSAISLGNADVGAVIEDGKGNILKPNDSNSLLEMNPGSLYEYVKRKVTTTITAYPVSTTGKLPAAGDYSGVATMHVELDGGGGGGGGGGATTDLGAKGTLKFSLKISQGHHHHHH
- glycan array binding signal (z-score) [1]: -0.509
- glycan array binding signal (z-score) [2]: 0.416
- glycan array binding signal (z-score) [3]: 0.644
- glycan array binding signal (z-score) [4]: -1.17
- glycan array binding signal (z-score) [5]: -0.173
- glycan array binding signal (z-score) [6]: 0.244
- glycan array binding signal (z-score) [7]: 0.456
- glycan array binding signal (z-score) [8]: 0.191
- glycan array binding signal (z-score) [9]: 0.435
- glycan array binding signal (z-score) [10]: 4.88
- glycan array binding signal (z-score) [11]: -0.469
- glycan array binding signal (z-score) [12]: -0.373
- glycan array binding signal (z-score) [13]: -0.501
- glycan array binding signal (z-score) [14]: 0.503
- glycan array binding signal (z-score) [15]: 2.08
- glycan array binding signal (z-score) [16]: -0.112
- glycan array binding signal (z-score) [17]: 0.281
- glycan array binding signal (z-score) [18]: 0.12
- glycan array binding signal (z-score) [19]: 0.56
- glycan array binding signal (z-score) [20]: 2.17
- glycan array binding signal (z-score) [21]: 0.283
- glycan array binding signal (z-score) [22]: 0.668
- glycan array binding signal (z-score) [23]: 0.159
- glycan array binding signal (z-score) [24]: -0.553
- glycan array binding signal (z-score) [25]: 2.59
- glycan array binding signal (z-score) [26]: -0.211
- glycan array binding signal (z-score) [27]: 3.85
